# PubChem BioAssay (NCATS)
# Inconclusive results are not listed. The source made the active and inactive calls. Unless noted, the call rests on the fitted dose curve; in most records, active means well fitted curve in the direction sought with a large enough effect; inconclusive means small, poorly fitted or top-dose-only effect, or another doubt; inactive means no such curve, though single readings can be large; an effect the other way counts as inactive or inconclusive.
# Key:
# [1] = High-throughput drug toxicity screening in the BPDCN cell line Gen2.2 (AID 1224824; call rule not given here;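 further: cells exposed to compounds for 48 h before reading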); settings: Gen2.2 BPDCN cells; at 45.8 µM (top of the series)
# Procedure, shortened: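 Gen2.2 cells (500/well) in phenol red-free RPMI with 10% FBS were exposed to compounds for 48 h at 37 °C, 5% CO2. Viability was read by CellTiter-Glo luminescence and normalized to DMSO (100%) and 9.2 uM bortezomib (0%).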
# [2] = High-throughput drug toxicity screening in the BPDCN cell line Cal-1 (AID 1224825; call rule not given here); settings: Cal-1 BPDCN cell viability, qHTS; at 45.8 µM (top of the series)
# Procedure, shortened: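 Viability of the BPDCN line Cal-1 is measured as ATP-based luminescence (CellTiter-Glo) following 48 h incubation with compounds. Percent activity uses DMSO-treated wells as 100% and 9.2 uM bortezomib as 0%.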
# [3] = qHTS assay for measurement of the activity of small molecule inhibitors on Zika virus induced Caspase-3 activity in human iPSC derived neural progenitor cells (hNPCs) (AID 1224857); settings: hNPCs ZIKV-induced caspase-3/7, Caspase-Glo luminescence, 6 h; series mostly up to 45.7 µM; further: % of control where 0% means no effect; nearly all actives have a fitted effect of over 65% in size
# Procedure, shortened: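 Values are percent inhibition of virus-induced caspase-3/7 signal, scaled between uninfected cells and ZIKV-infected cells. Infection used 2 FFU/cell for 6 h after 1 h compound exposure.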
# [4] = qHTS Screen of the MIPE 4.0 Collection Against Ewings Sarcoma (RDES) (AID 1259252); settings: RD-ES Ewing sarcoma viability, CellTiter-Glo, 48 h; series mostly up to 45.8 µM; further: nearly all actives have a fitted effect of over 35% in size; further: potency means the concentration at half of the fitted maximal effect
# Procedure, shortened: (§1)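 Here, cells in 5% FBS RPMI were exposed for two days (48 h) to compound dilutions added four hours after plating. ATP-based CellTiter-Glo luminescence measured viability, normalized to vehicle and no-cell blanks.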
# [5] = qHTS Screen of the MIPE 4.0 Collection Against Ewings Sarcoma (EW8) (AID 1259255); settings: EW8 Ewing sarcoma viability, CellTiter-Glo, 48 h; series mostly up to 45.8 µM; further: nearly all actives have a fitted effect of over 35% in size; further: potency means the concentration at half of the fitted maximal effect;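 on viability: 100% = DMSO-treated cells and 0% = medium-only wells without cells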
# Procedure, shortened: as §1
# [6] = qHTS Screen of the MIPE 4.0 Collection Against Ewings Sarcoma (TC32) (AID 1259256); settings: TC32 Ewing sarcoma viability, CellTiter-Glo, 48 h; series mostly up to 45.8 µM; further: nearly all actives have a fitted effect of over 45% in size; further: potency means the concentration at half of the fitted maximal effect
# Procedure, shortened: as §1
# [7] = qHTS assay for measurement of the activity of small molecule inhibitors on Zika virus induced Caspase-3 activity in human astrocytoma cells (AID 1224859); settings: SNB-19 ZIKV-induced caspase-3/7, luminescence, 6 h; series mostly up to 45.7 µM;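 further: plate controls were ZIKV-infected untreated cells for no effect and uninfected cells for full effect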
# Procedure, shortened: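 Compound added 1 h pre-infection; ZIKV 2 FFU/cell on SNB-19 cells, 6 h, 37 C/5% CO2. Caspase-Glo 3/7 luminescence; values as % inhibition of ZIKV-induced caspase activity.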
# [8] = qHTS assay to identify small molecule inhibitors of chordoma cells - UCH-1 (AID 1259355); settings: UCH-1 chordoma viability, CellTiter-Glo, 48 h, combination; series mostly up to 46.1 µM; further: on the % scale 0 is the no-effect control and ±100 the full control effect; nearly all actives have a fitted effect of over 55% in size
# Procedure, shortened: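 A 48hr growth-inhibition format: each drug tested at 15 concentrations together with added auranofin, camptothecin, doxorubicin, rubitecan and topotecan, with cell viability quantified as CellTiter-Glo luminescence.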
# [9] = qHTS assay to identify small molecule inhibitors of chordoma cells - UCH-2 (AID 1259356); settings: UCH-2 chordoma viability, CellTiter-Glo ATP luminescence, 48 h; series mostly up to 46.1 µM; further: on the % scale 0 is the no-effect control and ±100 the full control effect
# [10] = qHTS Screen of the MIPE 4.0 Collection Against Ewings Sarcoma (TC71) (AID 1259253); settings: TC71 Ewing sarcoma viability, CellTiter-Glo, 48 h; series mostly up to 45.8 µM; further: nearly all actives have a fitted effect of over 40% in size; further: potency means the concentration at half of the fitted maximal effect
# Procedure, shortened: as §1
SMILES,"cell viability, % of control (lower = more cytotoxic) [1] [%]",viability (% of control) [2] [%],Potency [3],Potency [4],Potency [5],Potency [6],Potency [7],Potency [8],Potency [9],Potency [10]
CC(C)N(CCNC(=O)CN1CCCC1=O)C(C)C,108,111,inactive,inactive,inactive,inactive,–,–,–,–
CC(=Cc1csc(C)n1)[C@@H]1C[C@H]2O[C@]2(C)CCC[C@H](C)[C@@H](O)[C@@H](C)C(=O)C(C)(C)[C@@H](O)CC(=O)O1,50.2,17,inactive,inactive,inactive,inactive,–,–,–,–
COc1ccc2c(c[n+](C)c3c4cc5c(cc4ccc23)OCO5)c1OC,7.65,3.4,–,4.69 µM (active),7.43 µM (active),8.33 µM (active),inactive,–,–,–
CN(C)[C@@H]1C(=O)C(C(N)=O)=C(O)[C@@]2(O)C(=O)C3=C(O)c4c(O)cccc4[C@@](C)(O)[C@H]3[C@H](O)[C@@H]12,109,100,–,inactive,inactive,inactive,inactive,inactive,inactive,–
COC(=O)[C@@H](N)CCCN=C(N)N[N+](=O)[O-],113,132,–,inactive,inactive,inactive,inactive,–,–,inactive
COC1=CC(C)=C[C@@H](C)[C@@H](O)[C@@H](C)CC(C)=CC=C[C@H](OC)[C@H]([C@@H](C)[C@@H](O)[C@H](C)[C@@]2(O)C[C@@H](O)[C@H](C)[C@@H](C(C)C)O2)OC1=O,67.2,18.4,–,0.0059 µM (active),0.0053 µM (active),0.0033 µM (active),inactive,–,–,–
CCOC(=O)Nc1ccc(NCc2ccc(F)cc2)cc1N,120,105,inactive,–,–,20.9 µM (active),–,–,–,29.6 µM (active)
O=C1CCC[C@@H]2[C@H]3CCCN4CCC[C@@H](CN12)[C@@H]34,219,120,inactive,inactive,inactive,inactive,–,–,–,inactive
C[C@]12CC[C@@H]3[C@@H](CCC4=CC(=O)CC[C@@H]43)[C@@H]1CC[C@@H]2OC(=O)CCc1ccccc1,119,104,–,inactive,–,–,inactive,–,–,–
O=[N+]([O-])c1ncc[nH]1,102,122,inactive,inactive,inactive,–,–,–,–,inactive
C#C[C@]1(O)C=C[C@@H]2[C@@H]3CCC4=CC(=O)CC[C@@H]4[C@H]3CC[C@@]21CC,62.7,74.7,inactive,inactive,inactive,inactive,–,–,–,–
C=C[C@@H]1CN2CCC1C[C@H]2[C@H](O)c1ccnc2ccccc12 (some centres undefined),14.7,47.1,–,23.5 µM (active),–,18.7 µM (active),inactive,–,–,–
CCN(CC)C(=O)c1ccc(C2=CC3(CCNCC3)Oc3cccc(O)c32)cc1,122,79,–,inactive,inactive,–,inactive,–,–,inactive
NC1=NC(=O)N2CC12 (centres undefined),8.27,7.57,inactive,inactive,inactive,inactive,–,inactive,inactive,–
CC[C@@]1(O)C(=O)OCc2c1cc1n(c2=O)Cc2cc3ccccc3nc2-1,4.89,3.88,inactive,0.0132 µM (active),0.0118 µM (active),0.0037 µM (active),–,–,–,–
CN1CCN(c2ccc([N+](=O)[O-])c3no[n+]([O-])c23)CC1,4.61,4.53,inactive,–,23.5 µM (active),18.7 µM (active),–,–,–,23.5 µM (active)
CCCN1CCO[C@@H]2c3cc(O)ccc3OC[C@@H]21,209,16.6,–,inactive,–,–,inactive,–,–,inactive
Cc1c(C(=O)Nc2cccc(C(F)(F)F)c2)cc(-c2ccccc2)n1CCCN1CCOCC1,52.7,37.9,inactive,13.2 µM (active),16.6 µM (active),8.33 µM (active),–,–,–,–
C[C@]12CC[C@H]3[C@@H](CCC4=CC(=O)CC[C@@]43C)[C@H]1CC[C@H]2OC(=O)CCC1CCCC1,94,104,–,inactive,inactive,inactive,inactive,–,–,inactive
O=C(Oc1ccc([N+](=O)[O-])cc1)N1CCC(C(O)(c2ccc3c(c2)OCO3)c2ccc3c(c2)OCO3)CC1,40.5,64.3,–,16.6 µM (active),inactive,inactive,inactive,–,–,–
COC1=C[C@@H]2[C@@H]3Cc4ccc(OC)c(O)c4[C@]2(CCN3C)CC1=O,69.4,12.3,inactive,4.69 µM (active),–,2.96 µM (active),–,–,–,3.32 µM (active)
N#C[C@H](O[C@@H]1O[C@H](CO[C@@H]2O[C@H](CO)[C@H](O)[C@H](O)[C@H]2O)[C@H](O)[C@H](O)[C@H]1O)c1ccccc1,180,52.5,–,23.5 µM (active),20.9 µM (active),26.4 µM (active),inactive,–,–,–
